Consider one molecule from the supplement of paper PMC8728848.

About 410 targets per protein were measured; listed, in parts, are those with the strongest signals and a random draw of the rest.

Common to all, as to experiment: glycan array binding signal (z-score within array); higher = stronger binding
Common to all, as to conditions: glycan notation: IUPAC condensed, linker removed

Experiment [1] has as its target Gal(b1-4)GlcNAc(b1-3)Gal(b1-4)GlcNAc(b1-3)Gal(b1-4)GlcNAc(b1-2)[Gal(b1-4)GlcNAc(b1-3)Gal(b1-4)GlcNAc(b1-3)Gal(b1-4)GlcNAc(b1-6)]Man(a1-6)[Gal(b1-4)GlcNAc(b1-3)Gal(b1-4)GlcNAc(b1-3)Gal(b1-4)GlcNAc(b1-2)Man(a1-3)]Man(b1-4)GlcNAc(b1-4)[Fuc(a1-6)]GlcNAc. Summed up:
(§1)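 Glycan array data came from 3228 arrays in the Consortium for Functional Glycomics database, and only arrays with an available protein sequence were kept. Glycan names were put into IUPAC-condensed notation, and columns mapping to the same glycan were averaged. The binding signal is a within-array Z-score, averaged across arrays of one protein sequence run at different concentrations or buffers and across linkers. A negative Z-score can be read as non-binding.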

For experiment [2], the target named is Gal(b1-4)GlcNAc(b1-3)Gal(b1-4)GlcNAc(b1-3)Gal(b1-4)GlcNAc(b1-3)Gal(b1-4)GlcNAc(b1-2)[Gal(b1-4)GlcNAc(b1-3)Gal(b1-4)GlcNAc(b1-3)Gal(b1-4)GlcNAc(b1-3)Gal(b1-4)GlcNAc(b1-6)]Man(a1-6)[Gal(b1-4)GlcNAc(b1-3)Gal(b1-4)GlcNAc(b1-3)Gal(b1-4)GlcNAc(b1-3)Gal(b1-4)GlcNAc(b1-2)Man(a1-3)]Man(b1-4)GlcNAc(b1-4)[Fuc(a1-6)]GlcNAc. The method in brief: as §1
Experiment [3] deals with Gal(b1-4)GlcNAc(b1-3)Gal(b1-4)GlcNAc(b1-3)Gal(b1-4)GlcNAc(b1-3)Gal(b1-4)GlcNAc(b1-3)Gal(b1-4)GlcNAc(b1-2)[Gal(b1-4)GlcNAc(b1-3)Gal(b1-4)GlcNAc(b1-3)Gal(b1-4)GlcNAc(b1-3)Gal(b1-4)GlcNAc(b1-3)Gal(b1-4)GlcNAc(b1-6)]Man(a1-6)[Gal(b1-4)GlcNAc(b1-3)Gal(b1-4)GlcNAc(b1-3)Gal(b1-4)GlcNAc(b1-3)Gal(b1-4)GlcNAc(b1-3)Gal(b1-4)GlcNAc(b1-2)Man(a1-3)]Man(b1-4)GlcNAc(b1-4)[Fuc(a1-6)]GlcNAc. The method in brief:
as §1

The target of experiment [4] is Gal3S(b1-4)Glc. Summed up:
as §1

Experiment [5] addresses Gal3S(b1-4)[Fuc(a1-3)]Glc6S. The method in brief: as §1
The target in experiment [6] is Gal6S(b1-4)Glc. Summed up:
as §1

The target of experiment [7] is GalNAc3S(b1-4)GlcNAc. Summed up:
as §1

The target in experiment [8] is GlcNAc(b1-3)Gal(b1-4)GlcNAc(b1-2)Man(a1-3)[GlcNAc(b1-3)Gal(b1-4)GlcNAc(b1-2)Man(a1-6)]Man(b1-4)GlcNAc(b1-4)GlcNAc. Summed up:
as §1

The target in experiment [9] is GlcNAc(b1-3)GalNAc. Summed up: as §1
The target in experiment [10] is Man(a1-3)[Man(a1-6)]Man(b1-4)GlcNAc(b1-4)[Fuc(a1-6)]GlcNAc. Summed up:
as §1

The target in experiment [11] is Neu5Ac(a2-3)Gal(b1-3)GlcNAc(b1-2)Man(a1-3)[GlcNAc(b1-4)][Neu5Ac(a2-3)Gal(b1-3)GlcNAc(b1-2)Man(a1-6)]Man(b1-4)GlcNAc(b1-4)GlcNAc. The method in brief:
as §1

Experiment [12] addresses Neu5Ac(a2-3)Gal(b1-3)GlcNAc(b1-4)Gal(b1-4)Glc. The method in brief: as §1
In experiment [13] the target is Neu5Ac(a2-3)Gal(b1-4)GlcNAc(b1-2)Man(a1-3)[Neu5Ac(a2-6)Gal(b1-4)GlcNAc(b1-2)Man(a1-6)]Man(b1-4)GlcNAc(b1-4)GlcNAc. Summed up:
as §1

Experiment [14] addresses Neu5Ac(a2-3)Gal(b1-4)GlcNAc(b1-2)[Neu5Ac(a2-3)Gal(b1-4)GlcNAc(b1-6)]Man(a1-6)[Neu5Ac(a2-3)Gal(b1-4)GlcNAc(b1-2)Man(a1-3)][GlcNAc(b1-4)]Man(b1-4)GlcNAc(b1-4)GlcNAc. Summed up:
as §1

Experiment [15] has as its target Neu5Ac(a2-3)Gal(b1-4)GlcNAc(b1-3)Gal(b1-4)GlcNAc(b1-3)Gal(b1-4)GlcNAc. Summed up:
as §1

Experiment [16] addresses Neu5Ac(a2-3)Gal(b1-4)[Fuc(a1-3)]GlcNAc(b1-2)Man. The method in brief:
as §1

Experiment [17] deals with Neu5Ac(a2-3)GalNAc(b1-4)GlcNAc. Summed up:
as §1

For experiment [18], the target named is Neu5Ac(a2-6)Gal. Summed up:
as §1

Experiment [19] addresses Neu5Ac(a2-6)Gal(b1-4)GlcNAc(b1-2)Man(a1-3)[GlcNAc(b1-4)][Neu5Ac(a2-6)Gal(b1-4)GlcNAc(b1-2)Man(a1-6)]Man(b1-4)GlcNAc(b1-4)GlcNAc. The method in brief: as §1
The target of experiment [20] is Neu5Ac9Ac(a2-6)Gal(b1-4)GlcNAc. Summed up:
as §1

Experiment [21] concerns the target Neu5Gc(a2-3)Gal(b1-4)GlcNAc. Summed up: as §1
The target of experiment [22] is Neu5Gc(a2-6)GalNAc. The method in brief: as §1
Experiment [23] deals with Neu5Gc(a2-8)Neu5Gc(a2-6)Gal(b1-4)GlcNAc. The method in brief: as §1
For experiment [24], the target named is Neu5Gc(b2-6)Gal(b1-4)GlcNAc. The method in brief:
as §1

B1: AntigenI/IIC123 (Streptococcus mutans), C9E3B4 (protein)
chain: MASMTGGQQMGRIHFHYFKLAVQPQVNKEIRNNNDINIDRTLVAKQSVVKFQLKTADLPAGRDETTSFVLVDPLPSGYQFNPEATKAASPGFDVTYDNATNTVTFKATAATLATFNADLTKSVATIYPTVVGQVLNDGATYKNNFTLTVNDAYGIKSNVVRVTTPGKPNDPDNPNNNYIKPTKVNKNENGVVIDGKTVLAGSTNYYELTWDLDQYKNDRSSADTIQKGFYYVDDYPEEALELRQDLVKITDANGNEVTGVSVDNYTNLEAAPQEIRDVLSKAGIRPKGAFQIFRADNPREFYDTYVKTGIDLKIVSPMVVKKQMGQTGGSYENQAYQIDFGNGYASNIIINNVPKINPKKDVTLTLDPADTNNVDGQTIPLNTVFNYRLIGGIIPADHSEELFEYNFYDDYDQTGDHYTGQYKVFAKVDITFKDGSIIKSGAELTQYTTAEVDTAKGAITIKFKEAFLRSVSIDSAFQAESYIQMKRIAVGTFENTYINTVNGVTYSSLEHHHHHH
For B1, the “glycan array binding signal (z-score)” value was 3.08 in experiment [1]; 2.31 in [2]; 4.43 in experiment [3]; -0.499 in [4]; 2.84 in [5]; -0.033 in [6]. In addition, the “glycan array binding signal (z-score)” value in experiment [7] was -1.45; in [8] it was 0.67; in experiment [9], -0.207; in experiment [10], -0.768; in experiment [11], 0.141; in experiment [12], -0.775. In addition, the “glycan array binding signal (z-score)” value in experiment [13] is -0.814; in experiment [14], -1.1; in experiment [15] it was -0.469; in [16], -0.89; in experiment [17] it was 0.443; in experiment [18] it was 4.55. Moreover, the “glycan array binding signal (z-score)” value in experiment [19] is -0.868; in [20], -1.27; in [21], -1.14; in experiment [22], -0.987; in experiment [23], -0.326; in [24] it was -0.257.
